# Screening data (PubChem)
# An excerpt weighted towards active compounds, which were near 3.6% of everything screened.
# Abeta rescue: A-beta toxicity reversal in yeast. yeast expressing A-beta42, growth rescue, OD600, 48 h; response scale: 0% DMSO, 100% iron-clioquinol control. Potency, µM (doses to about 46.1 µM), actives largely listed as activators. actives 0.063% (n = 410,000). AID 1347071; note: nearly all actives have a fitted effect of over 55% in size
#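 Growth rescue measured by 600 nm absorbance after 48 h yeast culture at 30 C with compound. Values normalized between DMSO and an equimolar ferric chloride plus clioquinol control.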
# MmCpn inh: blocks the Methanococcus maripaludis chaperonin Mm-Cpn; purified Mm-Cpn ATPase, ADP Transcreener TR-FRET; Potency, µM (doses to about 76.9 µM), hits mostly inhibitors; actives 0.031% (n = 330,000); AID 504842; note: nearly all actives have a fitted effect of over 80% in size
#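 Measured: ADP formation by purified Mm-CPN. Conditions: 25 nM protein, 10 uM ATP, Tris pH 7.4 with Mg2+, K+ and DTT, 37°C for 30 min. Detection: Transcreener HTRF after 30 min at room temperature.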
# ClpP mod: qHTS Assay for Activators of ClpP; actives 1.9% (n = 340,000); Potency, µM (highest dose often 57.5 µM); purified B. subtilis ClpP, FRET peptide cleavage, 20 min; AID 651965, 2013; active = well fitted falling curve with a large enough effect; inconclusive = small, poorly fitted or top-dose-only effect; inactive = no such curve, though single readings can be large or run the other way; note: the source files actives as falling curves though it sought activators and does not explain the sign; nearly all actives have a fitted effect of over 65% in size
# Target sequence (P80244 whole entry, looked up): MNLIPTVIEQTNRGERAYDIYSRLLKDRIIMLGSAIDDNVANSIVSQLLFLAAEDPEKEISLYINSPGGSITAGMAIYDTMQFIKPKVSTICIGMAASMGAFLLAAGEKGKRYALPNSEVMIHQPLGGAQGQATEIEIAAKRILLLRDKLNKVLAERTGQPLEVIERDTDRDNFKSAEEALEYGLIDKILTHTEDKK
#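 FRET quenching reversal measured ClpP activation: 10 microg/mL B. subtilis ClpP at pH 8 with the FRET-FV decapeptide, read at 430 nm after 320 nm excitation. The 20-min minus 0-min signal was scaled between DMSO/no-enzyme wells and ADEP (5.8 microM final).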
# aSyn yeast inh: rescues yeast growth from alpha-synuclein toxicity; Yeast expressing alpha-synuclein, growth rescue, BacTiter-Glo, 24 h; Potency, µM (doses to about 46.1 µM), actives largely listed as activators; AID 652106; actives 0.14% (n = 370,000); note: nearly all actives have a fitted effect of over 65% in size
#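 Galactose-induced alpha-syn yeast (OD600=0.02, raffinose-pregrown) + pinned cpd, 24 hr, 30 deg C; growth by BacTiter-Glo luminescence. Growth restoration scores as activation.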
# FUS suppressor: FUS proteinopathy suppression in yeast; Potency, µM (doses to about 76.6 µM), most hits filed as activators; actives 0.24% (n = 390,000); S. cerevisiae FUS-expressing, growth rescue, OD600, 24 h; AID 1347120; note: nearly all actives have a fitted effect of over 55% in size
#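 Cultures pregrown in 2.5% raffinose medium are shifted to minimal medium containing 2% galactose to express toxic FUS. Compounds are tested at several concentrations. After 24hr at 30C, growth is quantified at 600 nm absorbance.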
# TDP43 rescue: rescues yeast growth from TDP-43 toxicity. TDP-43 expressing yeast growth rescue, BacTiter-Glo, 24 h. Potency, µM (doses to about 46.1 µM), usual class: activators. actives 1.8% (n = 410,000). AID 652104; note: nearly all actives have a fitted effect of over 50% in size
#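 Readout is BacTiter-Glo luminescence of cell growth, so inhibitors register as activators. TDP-43-expressing yeast at OD600=0.02 in galactose medium, after raffinose pregrowth to mid-log, were incubated with compound for 24 hr at 30 deg C.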
# Numbers stand for hits; - = inactive; ? = inconclusive; . = no result given; [ ] = remark or other dose. Unless noted, calls come from the whole dose curve; as a rule, active = well fitted curve in the direction sought with a large enough effect; inconclusive = small, poorly fitted or top-dose-only effect, or another doubt; inactive = no such curve, though single readings can be large; an effect the other way counts as inactive or inconclusive.
SMILES,Abeta rescue,MmCpn inh,ClpP mod,aSyn yeast inh,FUS suppressor,TDP43 rescue
COc1cc2c(cc1NS(=O)(=O)N1CCCCC1)oc1ccccc12,-,-,31.6µM,?,-,-
COc1ccccc1Cc1nc2ccccc2nc1SCC(=O)Nc1c(C)cccc1C,-,.,-,-,-,-
Cc1cc(C=O)c(C)n1-c1ccc(N2CCCCC2)c([N+](=O)[O-])c1,-,-,-,-,-,18µM
Cc1nc2ccc(NS(=O)(=O)c3ccc(F)c(F)c3F)cc2s1,-,-,-,?,-,20µM
CC(C)c1ccc(OCc2cc(=O)n3c4c(sc3n2)CCCC4)cc1,-,.,-,.,-,-
CCCCC(=O)NNC(=S)NC(=O)CCC,?,-,-,25.1µM,-,-
CCCCNC(=S)N1CCn2cccc2C1c1ccc(F)cc1 (centres undefined),-,-,-,-,?,15.8µM
CCc1nc2nc(C)cc(Nc3ccc(OC)cc3OC)n2n1,-,.,-,.,-,-
CNC(=O)COc1ccc(C=O)cc1OC,-,-,-,-,-,-
CSc1ccc(CCNC(=O)CCn2c(=O)c3cccn3c3cccnc32)cc1,-,.,-,.,-,-
COc1cc2[nH]c(=O)n(CCC(=O)N3CCc4ccccc4C3)c(=O)c2cc1OC,-,-,28µM,-,-,-
S=C(N/N=C/c1ccc(Cl)cc1)N1CCOCC1,?,-,-,-,.,?
CC1=NN(/C(=N\c2nnc(C)s2)Nc2ccccc2)[C@H](c2cccc3ccccc23)S1,-,-,-,-,?,?
O=c1[nH]c(NCc2ccccc2)nc2c1CCC2,-,-,-,-,-,?
Cc1[nH]n(-c2ccc([N+](=O)[O-])cc2)c(=O)c1/C=N/N1CCOCC1,-,-,.,-,-,-[9.22 µM]
COc1ccc(-c2cc(C(=O)N(C)Cc3ccc(F)cc3)c3ccccc3n2)cc1OC,-,.,-,-,-,22µM
Cc1nnc(NC(=O)Cc2ccc(OCc3c(C)noc3C)cc2)s1,-,?,-,-,14.1µM,-
CCCCNS(=O)(=O)CC1NCc2cc(OC)ccc21 (centres undefined),.,.,.,.,-,.
COc1ccc(Cc2nc3c4c(ncn3n2)Oc2c(ccc3ccccc23)C4c2ccc(OC)c(OC)c2)cc1 (centres undefined),-,-,?,-,-,-
CC(=O)Nc1ccc(SC[C@H](Cc2ccccc2)N2CC[C@@H](N)CCC2=O)cc1,.,.,-,.,.,.
Cc1cc(C)c2c(C)ccnc2c1,.,.,-,.,.,.
CCc1ccccc1NC(=O)Cn1c(=O)n(-c2ccc(C)cc2)c(=O)c2c1c1cc(C)ccc1n2C,-,.,-,.,-,-
CCCN1C(=O)/C(=C\c2ccncc2)SC1=Nc1ccccc1,-,-,-,-,.,?
CC(C)(C)c1ccc(OCCC(=O)Nc2ccc(N3CCOCC3)cc2N2CCOCC2)cc1,-,-,.,-,40µM,-
CC(=O)Nc1ccc(CN2C(=O)C(Cc3ccccc3)ON=C2c2ncccc2C)cc1 (centres undefined),-,.,-,-,-,-
SMILES,Abeta rescue,MmCpn inh,ClpP mod,aSyn yeast inh,FUS suppressor,TDP43 rescue
Cc1cc(C(=O)N2CCC(Cc3ccccc3)CC2)ccc1[N+](=O)[O-],-,-,-,-,11.2µM,?
Cc1sc2ncnc(N3CCN(C(=O)c4ccco4)CC3)c2c1C,-,-,.,-,-,-
Cc1ccccc1OCC(=O)Nc1ccc2nc(SCC(=O)N3CCCC3)sc2c1,-,.,-,.,-,?
Cc1ccc(CS(=O)(=O)c2cn(CC(=O)N(C)c3ccccc3)c3ccccc23)cc1,-,.,-,.,32µM,-
O=C(C1=C(O)C(=O)N(c2ncccn2)C1c1ccc(Cl)cc1)c1ccco1 (centres undefined),-,-,-,-,32µM,-
Cc1ccc(C(=O)C2=C(O)C(=O)N(Cc3cccnc3)C2c2ccc(Cl)cc2)o1 (centres undefined),-,-,.,-,28µM,-
